Most compounds without a hit are left out; they make up all but 2.7% or so of the library.
PREPL inhibitor = inhibitors of human prolyl oligopeptidase-like enzyme PREPL | Q4J6C6 | recombinant PREPL, fluorescence polarization activity-based probe | inhibition, % at 5.96 µM | hit rate 0.68% among 320,000 | AID 2751; in the data active = inhibition above about 43%;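 also: 0% = enzyme with DMSO and 100% = wells lacking enzyme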
PP1 inh = PP1-alpha (human) inhibition in PP5 counter-screen. P62136. purified PP1alpha, OMFP fluorescence. inhibition, % at 6.7 µM. hit rate 0.9% among 320,000;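 active = inhibition above the mean inhibition of all tested compounds plus 3 SD, computed separately for each screening campaign, cut at about 15% in these data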
Target sequence (P62136 whole entry, looked up): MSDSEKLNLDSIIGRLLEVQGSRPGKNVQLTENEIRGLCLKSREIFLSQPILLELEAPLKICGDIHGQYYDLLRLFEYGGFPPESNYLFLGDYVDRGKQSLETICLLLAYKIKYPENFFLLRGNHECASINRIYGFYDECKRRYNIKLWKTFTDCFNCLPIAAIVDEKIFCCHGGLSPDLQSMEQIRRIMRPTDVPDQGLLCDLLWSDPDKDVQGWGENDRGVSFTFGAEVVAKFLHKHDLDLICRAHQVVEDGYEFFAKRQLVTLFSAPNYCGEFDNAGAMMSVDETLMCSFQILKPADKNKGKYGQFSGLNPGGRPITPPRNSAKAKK
TMEM16A inh = blocks the mouse calcium-activated chloride channel TMEM16A | Q8BHY3 | HEK293 TMEM16A/YFP iodide influx fluorescence, ionomycin | normalized B-score (activity score, 25-100; higher = stronger inhibition) at 10 µM | hit rate 1.2% among 310,000 | AID 588511;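 active = ratio plate-corrected score three or more library SD toward inhibition, starting fluorescence score within five deviations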;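 also: score derived from kinetic fluorescence span divided by baseline fluorescence per well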
TMEM16A act = activates or potentiates the mouse TMEM16A chloride channel | Q8BHY3 | hit rate 0.3% among 340,000 | AID 623877 | B-score at 10 µM | HEK293 TMEM16A/YFP-H148Q/I152L, iodide quench fluorescence; stronger effect = lower value;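 active = fluorescence-ratio B-score plate-corrected deviation score at least 3 library SD below zero, with starting fluorescence score within 5 deviations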;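 also: channel opened by trigger with iodide after compound preincubation; score built on the fluorescence ratio of max minus min over baseline; more negative score means more quench and so TMEM16A activation or potentiation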
FID counter = counter-screen for HCV NS3 helicase inhibitors: DNA intercalator displacement; DNA fluorescent intercalator displacement, fluorescence; inhibition, % at 7.9 µM; hit rate 0.17% among 290,000; AID 1845; in the data active = inhibition above about 37%;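 also: 0% = vehicle and 100% = reference compound; higher means more ethidium bromide displaced from hairpin DNA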
PP5 inh = blocks human protein phosphatase 5 activity; purified PP5c, OMFP substrate fluorescence; inhibition, % at 6.7 µM; hit rate 0.18% among 320,000;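 active = inhibition above the campaign's mean inhibition across all tested compounds plus 3 SD, cut at about 9.5% in these data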;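 also: 0% = DMSO only and 100% = 100 µM cantharidin control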
* marks the source's active call; other numbers are inactive results.

Screening COC(=O)C1CCC(=O)N1C(c1ccc(OC)cc1)c1cc(OC)c(OC)c(OC)c1 (stereo unspecified) returned TMEM16A act inactive.
Screening O=[N+]([O-])c1ccc(Oc2ccc(S(=O)(=O)Nc3ccccc3)cc2)cc1 returned PREPL inhibitor -18.5, PP1 inh 1.1, TMEM16A inh 25*, TMEM16A act inactive, FID counter -3.6 and PP5 inh -2.4.
`Cc1cc(O)c(C(C)C)cc1NC(=S)Nc1cc(C(C)C)c(O)cc1C` gave TMEM16A act inactive.
For O=S(=O)(NC1CCCCC1N1CCC(O)CC1)c1ccccc1 (stereo unspecified) the results were PREPL inhibitor -17.0, PP1 inh -5.3, TMEM16A inh inactive, TMEM16A act inactive, FID counter -0.2 and PP5 inh -3.7.
Screening O=C(c1ccco1)N1CCN(c2ncnc3c2[nH]c2ccccc23)CC1 returned FID counter -5.1.
COc1ccc(C/C(C)=N\NC(=O)c2cn(C)c3ccccc23)cc1OC was read as PREPL inhibitor 9.8, PP1 inh -6.1, TMEM16A inh inactive, TMEM16A act inactive, FID counter -11.8 and PP5 inh -1.6.
Nc1c(C(=O)Nc2ccc(F)cc2)sc2nc(-c3ccco3)ccc12 was read as PREPL inhibitor 29.6, PP1 inh 16.5*, TMEM16A inh inactive, TMEM16A act inactive, FID counter -13.2 and PP5 inh 1.4.
O=C(Cn1ccc2cc(S(=O)(=O)N3CCCCC3)ccc21)NCc1ccccc1F was read as PREPL inhibitor 5.6, PP1 inh -1.2, TMEM16A inh inactive, TMEM16A act inactive, FID counter -23.8 and PP5 inh 0.9.
CC1CCc2c(sc3nc(CN4CCN(S(=O)(=O)c5ccccc5[N+](=O)[O-])CC4)[nH]c(=O)c23)C1 (stereo unspecified) was read as PREPL inhibitor 1.8, PP1 inh 15.9*, TMEM16A inh inactive, TMEM16A act inactive, FID counter -2.1 and PP5 inh 5.8.
Screening O=C1N[C@@H](Cc2c[nH]c3ccccc23)COC(=O)[C@H](Cc2ccc(F)cc2)C/C=C\C[C@@H]1CC(=O)N(CCO)Cc1ccccc1 returned PREPL inhibitor 31.6 and TMEM16A act inactive.
For Cc1ccc(S(=O)(=O)Nc2ccccc2N2CCCCC2)cc1 the results were PREPL inhibitor 12.6 and TMEM16A act -20*.
Screening COc1ccc(C2(C(=O)Nc3ccc(S(N)(=O)=O)cc3)CCCC2)cc1 returned PREPL inhibitor -6.0, PP1 inh -2.5, TMEM16A inh inactive, TMEM16A act -5.12*, FID counter -6.4 and PP5 inh 5.5.
`COc1cccc(NC(=O)c2ccc(NCCCN3CC(C)CC(C)C3)c([N+](=O)[O-])c2)c1` (stereo unspecified) gave TMEM16A act inactive and FID counter 50.6*.
For C#CCOCCOCCOCCNc1nc(N2CCN(C(=O)CCCCCCCCCCNC(=O)[C@H]([C@@H](C)CC)n3cc(CCCCN=C(N)N)nn3)CC2)nc(N2CCN(C(=O)CCCCCCCCCCNC(=O)[C@H](CCCN=C(N)N)n3cc(C[C@@H](C)CC)nn3)CC2)n1 the results were PREPL inhibitor 69.0*, PP1 inh 68.2*, TMEM16A inh 25* and PP5 inh 9.8*.
C=CCn1c(=NC(=O)c2cc(-c3cccs3)nc3ccccc23)sc2cc(S(N)(=O)=O)ccc21 was read as PREPL inhibitor -14.6, PP1 inh 16.1*, TMEM16A inh inactive, TMEM16A act inactive, FID counter -12.4 and PP5 inh 1.6.
Screening CC(=O)c1ccc(-c2ccc(C(=O)Nc3nc(-c4ccccn4)cs3)o2)cc1 returned PREPL inhibitor 6.4 and TMEM16A act inactive.
For O=c1cc(-c2ccccc2Cl)oc2ccc([N+](=O)[O-])c(O)c12 the results were PREPL inhibitor 20.7, PP1 inh 14.5, TMEM16A inh inactive, TMEM16A act inactive, FID counter -1.4 and PP5 inh -0.9.
COc1cccc(-c2c(C(=O)N/N=C/c3cccnc3)nnn2-c2nonc2N)c1 was read as PREPL inhibitor 7.6, PP1 inh -1.5, TMEM16A inh inactive, TMEM16A act -37.4*, FID counter -23.4 and PP5 inh -0.9.
`CCCS(=O)(=O)N1CCN(Cc2ccc3c(c2)c2ccccc2n3CC)CC1` gave PREPL inhibitor 2.6, PP1 inh 2.6, TMEM16A inh inactive, TMEM16A act inactive, FID counter 0.0 and PP5 inh 3.8.
Screening COc1ccc(-c2cccc(NC(=O)COc3ccc(Cl)cc3)c2)nn1 returned PREPL inhibitor -21.1, PP1 inh 0.8, TMEM16A inh inactive, TMEM16A act inactive, FID counter -27.1 and PP5 inh 2.7.
For O=C(NC(c1cccnc1)C(F)(F)F)c1cc(COc2ccc3c(c2)CCCC3)on1 (stereo unspecified) the results were PREPL inhibitor -46.0, PP1 inh -1.9, TMEM16A inh 25*, TMEM16A act inactive, FID counter -40.6 and PP5 inh 1.6.
`COc1ccc(-n2ncc3c(N4CCN(c5cc(C)ccc5C)CC4)ncnc32)cc1` gave PREPL inhibitor 11.3, PP1 inh 17.1*, TMEM16A inh inactive, TMEM16A act inactive, FID counter -0.8 and PP5 inh 2.9.
`Cc1oc(-c2cc3c(cc2Cl)OCO3)nc1CN1CCCC1c1ccc(F)cc1` (stereo unspecified) gave PREPL inhibitor -10.0, PP1 inh 5.9, TMEM16A inh inactive, TMEM16A act inactive, FID counter -1.5 and PP5 inh 1.7.
For CCN(CC)Cc1c(C(=O)N/N=C/c2cccnc2)nnn1-c1nonc1N the results were PREPL inhibitor 21.4, PP1 inh -3.3, TMEM16A inh inactive, TMEM16A act inactive, FID counter -5.3 and PP5 inh -1.0.
Screening O=C(O)c1cc(O)c2c(c1)C(=O)c1cc(O)cc(O)c1C2=O returned PREPL inhibitor -1.4, PP1 inh 1.3, TMEM16A inh inactive, TMEM16A act -16.4*, FID counter -22.3 and PP5 inh 4.5.
`O=C(N[C@@H]1CCC(=O)N(CC[C@H](Sc2ccc(Br)cc2)c2ccccc2)CC1)OCc1ccccc1` gave PREPL inhibitor 9.2, PP1 inh 15.6*, TMEM16A act inactive and PP5 inh 2.8.
